Among all 1,300 compounds or so, about 630 (48%) were called active. No stated cut-off is given here; in the data, active means inhibition above about 6.5%; inactive means the rest. So high a share suggests a set chosen from earlier hits. A selection follows.

The assay deals with Tyrosine-protein kinase ABL1 (Homo sapiens) + Ras and Rab interactor 1 (Homo sapiens) (UniProt P00519+Q13671). Put plainly: disruptors of human Abl and Rin1 association – biochemical, TR-FRET, confirmation (AID 602124). Particulars: TR-FRET Rin1-Abl binding, purified proteins; at 7.35 µM; hits give high values.
Sequence of Tyrosine-protein kinase ABL1 (Homo sapiens) + Ras and Rab interactor 1 (Homo sapiens) (P00519 whole entry, looked up): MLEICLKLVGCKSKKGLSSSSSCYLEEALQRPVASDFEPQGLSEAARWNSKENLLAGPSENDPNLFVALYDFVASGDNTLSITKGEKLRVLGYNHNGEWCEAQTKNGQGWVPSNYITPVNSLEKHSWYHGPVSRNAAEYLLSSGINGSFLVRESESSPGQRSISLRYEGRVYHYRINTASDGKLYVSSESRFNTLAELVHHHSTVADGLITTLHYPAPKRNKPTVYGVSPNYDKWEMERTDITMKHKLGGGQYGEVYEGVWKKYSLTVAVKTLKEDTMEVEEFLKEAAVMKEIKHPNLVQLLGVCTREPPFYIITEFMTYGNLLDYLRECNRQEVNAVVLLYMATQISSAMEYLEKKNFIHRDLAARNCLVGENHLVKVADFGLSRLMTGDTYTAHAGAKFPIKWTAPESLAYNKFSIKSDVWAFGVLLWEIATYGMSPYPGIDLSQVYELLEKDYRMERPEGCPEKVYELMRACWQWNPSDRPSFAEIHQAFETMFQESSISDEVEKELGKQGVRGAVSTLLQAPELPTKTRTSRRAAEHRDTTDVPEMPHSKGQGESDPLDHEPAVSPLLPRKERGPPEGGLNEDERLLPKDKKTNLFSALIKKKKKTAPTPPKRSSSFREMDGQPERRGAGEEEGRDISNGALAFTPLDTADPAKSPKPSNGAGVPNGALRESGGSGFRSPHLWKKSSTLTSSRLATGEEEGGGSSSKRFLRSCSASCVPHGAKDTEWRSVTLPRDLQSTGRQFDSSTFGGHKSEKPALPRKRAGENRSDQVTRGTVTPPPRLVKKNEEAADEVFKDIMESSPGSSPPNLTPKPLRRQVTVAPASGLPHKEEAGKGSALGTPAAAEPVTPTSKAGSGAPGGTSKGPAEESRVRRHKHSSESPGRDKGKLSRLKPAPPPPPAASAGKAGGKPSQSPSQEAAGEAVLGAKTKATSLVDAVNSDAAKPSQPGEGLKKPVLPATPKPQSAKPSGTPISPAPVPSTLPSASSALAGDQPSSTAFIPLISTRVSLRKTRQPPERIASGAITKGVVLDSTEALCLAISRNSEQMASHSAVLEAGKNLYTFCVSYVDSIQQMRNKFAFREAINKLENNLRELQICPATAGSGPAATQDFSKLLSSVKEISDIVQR
Sequence of Tyrosine-protein kinase ABL1 (Homo sapiens) + Ras and Rab interactor 1 (Homo sapiens) (Q13671 whole entry, looked up): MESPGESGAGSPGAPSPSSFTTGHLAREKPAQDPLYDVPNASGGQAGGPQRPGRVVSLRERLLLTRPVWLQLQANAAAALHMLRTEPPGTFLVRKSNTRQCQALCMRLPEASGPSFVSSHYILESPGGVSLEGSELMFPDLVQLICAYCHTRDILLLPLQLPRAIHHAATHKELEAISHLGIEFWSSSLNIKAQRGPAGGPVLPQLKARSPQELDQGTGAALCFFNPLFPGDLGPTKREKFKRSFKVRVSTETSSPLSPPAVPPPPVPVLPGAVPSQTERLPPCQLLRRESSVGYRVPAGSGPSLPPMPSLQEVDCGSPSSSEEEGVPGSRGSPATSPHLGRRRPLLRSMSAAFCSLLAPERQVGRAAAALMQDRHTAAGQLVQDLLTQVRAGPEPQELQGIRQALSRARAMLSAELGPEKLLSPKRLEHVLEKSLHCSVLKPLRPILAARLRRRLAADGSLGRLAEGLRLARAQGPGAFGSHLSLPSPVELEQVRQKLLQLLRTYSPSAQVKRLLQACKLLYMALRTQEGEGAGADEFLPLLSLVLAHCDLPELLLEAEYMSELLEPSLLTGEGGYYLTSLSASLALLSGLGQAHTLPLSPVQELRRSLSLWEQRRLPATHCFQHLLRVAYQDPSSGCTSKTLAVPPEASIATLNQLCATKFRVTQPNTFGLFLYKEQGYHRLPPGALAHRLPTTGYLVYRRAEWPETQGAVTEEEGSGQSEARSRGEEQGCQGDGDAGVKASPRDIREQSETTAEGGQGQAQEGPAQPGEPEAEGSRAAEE
In the case of `CC(CCO)Nc1nc2c([nH]1)c(=O)n(C)c(=O)n2C` (stereo not given), the inhibition is 1.44% (inactive).

With `CN(C)c1ccc(N/C=C/C(=O)C(F)(F)F)cc1`, the inhibition is -4.29% (inactive). The value for `CSc1ncnc2c1ncn2CC(=O)C1CCC2C3CCC4=CC(=O)CCC4(C)C3CCC12C` (stereo not given) was 11.9% (active); that for `O=C(NNc1c2ccccc2nc2ccccc12)c1cc2ccccc2cc1O` was 1.57% (inactive); that for `Oc1c(CN2CCN(c3ccc(F)cc3)CC2)cc(Cl)c2cccnc12` was -0.1% (inactive).

With `COc1cc(C(=S)N2CCOCC2)ccc1O`, the inhibition was -2.83% (inactive). The value for `C=C1c2c(Cl)ccc(O)c2C(O)=C2C(=O)[C@]3(O)C(O)=C(C(N)=O)C(=O)[C@@H](N(C)C)[C@@H]3[C@@H](O)C12` (stereo not given in full) was 13.9% (active); that for `Cc1cc2ccccc2n1CCNC(=O)COc1ccc2ccccc2c1` was 0.15% (inactive); that for `CCCn1c(N)c(C(=O)CSc2nnc(-c3cccnc3)n2-c2ccc(C)cc2C)c(=O)[nH]c1=O` was 13.8% (active). The value for `CCOc1ccc(CNC(=O)C2CCCN(c3nnc(C)c4c(C)n(-c5ccccc5)nc34)C2)cc1` (stereo not given) was 12.6% (active). For the compound `COc1ccc(CNC(=O)c2cc(C(=O)C3CC3)c[nH]2)cc1`, the inhibition was 1.47% (inactive).

With `CN(C(=O)c1ccc(NC(=O)Cc2cccc(NC(=O)C3CCN(C(=O)c4ccccc4)CC3)c2)cc1)C1CC1`, the inhibition is 26% (active).

With `C#CCOCCOCCOCCNc1nc(N2CCN(C(=O)C(Cc3ccc(O)cc3)n3cc(C(N)CC(C)C)nn3)CC2)nc(N2CCN(C(=O)C(Cc3ccc(O)cc3)n3cc(C(N)C(C)CC)nn3)CC2)n1` (stereo not given), the inhibition was 13.9% (active). Regarding `CC(=O)Nc1ccc(CN2CCC(Oc3ccc(C(=O)N4CCCC4)cc3)CC2)cc1`, the inhibition was 3.99% (inactive).

Consider `C=CCn1cc(C(=O)NCc2ccc(Cl)cc2)c(=O)c2cc(S(=O)(=O)N(CC)CC)ccc21`, for which the inhibition is 0.48% (inactive). Next, `CN(Cc1c(F)cccc1Cl)C(=O)CNC(=O)c1ccc2c(c1)OCO2`: 45.8% (active); `CCOc1ccc(S(=O)(=O)N2CCCCC2)cc1NC(=O)CN1CCCC1c1cccs1` (stereo not given): 0.05% (inactive).

As to `Cc1ccccc1C(=O)N1CCC(C(=O)Nc2ccc(S(=O)(=O)N(C)C(C)C)cc2)CC1`, the inhibition was 9.43% (active). The value for `CCc1cc2c(N3CCN(c4nnc(CC)s4)CC3)ncnc2s1` was 4.08% (inactive); that for `Cc1ccc(C(NC(=O)C2CCN(CCOc3ccc(Cl)cc3Cl)CC2)c2ccccn2)cc1` (stereo not given) was 0.23% (inactive); that for `Cc1ccccc1CN1C[C@@H]2C[C@@H](c3ccc4nsnc4c3)N3CCC[C@@]23C1=O` was 22% (active). The value for `O=C(CC1SCCNC1=O)Nc1ccc(Cl)cc1` (stereo not given) was 12.1% (active); that for `Nc1nc2n(n1)C(c1ccco1)CC(c1ccc(Cl)c(Cl)c1)N2` (stereo not given) was 0.66% (inactive); that for `O=C(Nc1ccc(S(=O)(=O)Nc2ncccn2)cc1)c1cncc(Br)c1` was 1.84% (inactive).

For the compound `O=c1cc(CO)oc(CN2CCC(Cc3ccccc3)CC2)c1O`, the inhibition is -3.76% (inactive). The value for `CCOC(=O)CN(C(=O)COc1nc(C)cc(C)c1C#N)c1ccc(Cl)cc1` was 0.28% (inactive); that for `CC(=O)NC(c1cccs1)c1cc(Br)c2cccnc2c1O` (stereo not given) was 15.9% (active). `Cc1ccc(-n2c(SCC(=O)NCc3ccc4c(c3)OCO4)nnc2-c2cccnc2)c(C)c1`: the inhibition was 12.5% (active).

For `NC1=CC(=O)C(=O)c2cccnc21`, the inhibition was 19.5% (active). The value for `CCc1ccc(CN(C)C(C)C(=O)Nc2ccc(S(=O)(=O)N3CCCC3)cc2)cc1` (stereo not given) was -1.11% (inactive); that for `CN(CC(=O)Nc1ccc(F)cc1)CC(=O)Nc1ccc(Cl)c(S(=O)(=O)N2CCOCC2)c1` was 0.32% (inactive). Next, `O=C(Nc1ccc(OC(F)(F)F)cc1)c1ccc2c(c1)no[n+]2[O-]`: -0.65% (inactive). Next, `Oc1cccc2cc(-c3ccncc3)cnc12`: 20.6% (active); `NS(=O)(=O)c1ccc(CCNC(=O)Nc2ccc(Cl)cc2)cc1`: -1.53% (inactive).

Take `C=CCn1c2ccccc2c2nnc(SCc3[nH]c(=O)[nH]c3C(=O)CCCCC(=O)OCC)nc21`: the inhibition was 71.5% (active). The value for `O=C(CNCc1ccco1)Nc1cc(S(=O)(=O)N2CCOCC2)ccc1N1CCCC1` was -1.42% (inactive); that for `CCOC(=O)N1CCN(C(=O)C2CCCN(c3ncnc4c3sc3cccc(F)c34)C2)CC1` (stereo not given) was 9.09% (active); that for `CC(C)CNS(=O)(=O)c1ccc(C(=O)Nc2ccc3c(c2)OCO3)cc1` was -0.58% (inactive). Next, `O=C(COc1ccc(S(=O)(=O)NCCc2ccccc2)cc1)N1CCCC1`: -1.2% (inactive); `CCOC(=O)N1CCC(c2cc(=O)n(-c3ccccc3)[nH]2)CC1`: -2.37% (inactive). On to `Cc1nn(-c2ncc(C(F)(F)F)cc2Cl)c(=O)n1-c1ccccc1`, for which the inhibition was -0.89% (inactive). With `COCCNC(=O)Nc1ccc2nc(-c3ccco3)c(-c3ccco3)nc2c1`, the inhibition is 5.72% (inactive). Take `O=c1ccc2c(-c3ccccc3S(=O)(=O)O)c3ccc(O)c(O)c3oc-2c1O`: the inhibition is 67% (active). On to `Cc1cc(NC(=O)CSCC(=O)NC(C)c2ccccc2)no1` (stereo not given), for which the inhibition was 0.39% (inactive). Next, `O=c1c2c(nc3n1CCCCC3)sc1c(O)cccc12`: 14.5% (active); `O=C(c1cn(-c2ccccc2)nc1-c1cc2ccccc2oc1=O)N1CCOCC1`: -4.12% (inactive). As to `C[C@@H]1CN([C@H](C)CO)S(=O)(=O)c2ccc(C#C[C@@H](C)O)cc2O[C@@H]1CN(C)Cc1ccc(-c2ccccc2)cc1`, the inhibition is 32.5% (active).

With `CCOC(=O)N1CCN(C(=O)C2CCN(c3ncnc4c3sc3cccc(F)c34)CC2)CC1`, the inhibition was 28.5% (active). Next, `CC(OC(=O)c1ccccc1NCCO)C(=O)Nc1ccnn1C(C)C` (stereo not given): 53.2% (active); `COC(=O)c1ccc(COC(=O)C2CCN(S(=O)(=O)c3c(Cl)cccc3Cl)CC2)o1`: 16.6% (active); `Cc1c(CC(=O)N2CCN(C(=O)C3COc4ccccc4O3)CC2)c(=O)oc2c(O)c(O)ccc12` (stereo not given): 8.45% (active). The value for `OC[C@@H]1CN(Cc2ccc(Cl)cc2)C[C@H](n2cnc3c(NCc4ccncc4)ncnc32)O1` was 2.98% (inactive); that for `Cc1cccc(N(C)C(=O)CN2C(=O)COc3ccc(S(=O)(=O)N4CCCCCC4)cc32)c1` was 7.15% (active). Next, `Nc1cc(=O)c2[nH]cnc2[nH]1`: 18.1% (active); `CCOc1ccc(-n2c(SCC(=O)NC3CCS(=O)(=O)C3)nnc2-c2cccnc2)cc1` (stereo not given): 3.68% (inactive).

The inhibition is the relative decrease from the control value, in per cent.

Values taken from PubChem BioAssay AID602124 (The Scripps Research Institute Molecular Screening Center, 2011).
